Assay results reported in PubChem BioAssay (NCI).
Compounds without any hit were thinned out: in the full panel of roughly 83,000, 20% have a hit.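 For each line, cells grew in 96-well plates with the test compound present at a single concentration for 48 hours.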 Values without a mark were called inactive. Calls of active or inactive are those of the source. Rule for the calls: active = growth percent below 10; inactive = the rest.

Experiments:
Assay in all cases: NCI-60 one-dose screen, 48 h (100 = growth as untreated, 0 = no growth, -100 = all killed)
Details in all cases: 10 µM unless noted
[1] = test system: SK-MEL-2 melanoma
[2] = test system: EKVX NSCLC
[3] = test system: SN12C renal
[4] = test system: UO-31 renal
[5] = test system: TK-10 renal
[6] = test system: ACHN renal
[7] = test system: CAKI-1 renal
[8] = test system: A498 renal
[9] = test system: CCRF-CEM leukemia
[10] = test system: MOLT-4 leukemia

SMILES | growth [1] | growth [2] | growth [3] | growth [4] | growth [5] | growth [6] | growth [7] | growth [8] | growth [9] | growth [10]
C/C(Cc1ccc(Cl)cc1)=C(/c1ccc(Cl)cc1)c1ccc(OCCN(C)C)cc1 | 109% | 81.8% | 47.9% | 65% | 82.9% | 82.8% | 54.6% | 80.8% | 39.5% | 31.7%
O=C1c2cccc3c(-c4ccc(-c5nc6c7ccccc7c7ccccc7c6[nH]5)cc4)ccc(c23)C(=O)N1CCN1CCNCC1 | 105% | 97% | 93.4% | 94.2% | 104% | 71.7% | 91.4% | 107% | 37.5% | 53.4%
CC(=O)NCC(=O)Nc1ccc(-c2nnc3ccccn23)nc1.CC(=O)NCC(=O)Nc1ccc(-c2nnc3ccccn23)nc1.[Pt+2] | 91.4% | 110% | 106% | 106% | 103% | 103% | 115% | 101% | 93.3% | 96.9%
O=C1C(Cl)C(c2ccccc2Cl)N1n1cnnc1 (stereo not given) | 102% | 99.8% | 100% | 83.3% | 102% | 96.8% | 85.6% | 93.9% | 98.6% | 101%
COc1cc(C(=O)Nc2cc(O)c(CC=C(C)C)c(O)c2)cc2c1O[C@]1(C)CC[C@@H](O)C(C)(C)[C@H]1C2 | 12.9% | 36.6% | 64.6% | -1.4% (active) | 33.2% | 26.4% | 9.89% (active) | 16.7% | 2.18% (active) | -15.7% (active)
Cn1cc(-c2ccc3nc(-c4ccc(CC(=O)Nc5cc(C(C)(C)C)no5)cc4)cnc3c2)cn1 | 22.2% [30 µM] | 26.1% [30 µM] | 3.38% [30 µM] (active) | 7.7% [30 µM] (active) | 63.5% [30 µM] | 5.16% [30 µM] (active) | 6.29% [30 µM] (active) | -4.96% [30 µM] (active) | 45.9% [30 µM] | 22.1% [30 µM]
Cn1ccnc1C(=O)/C=C/c1ccc(C(=O)Nc2ccc(S(F)(F)(F)(F)F)cc2)cc1 | 62.7% | 26.3% | 7.07% (active) | 28.5% | 48.8% | 42.5% | 23.9% | 38.4% | 3.4% (active) | -5.05% (active)
C=C1C(=O)O[C@H]2[C@H]1CC/C(COC(=O)/C=C\C(=O)NCc1ccc(Cn3c(=O)sn(-c4ccc(C#N)cc4)c3=O)cc1)=C\CC[C@@]1(C)O[C@@H]21 | -64.9% (active) | -56.9% (active) | -93.8% (active) | -100% (active) | -85.1% (active) | -100% (active) | -69.1% (active) | -8.82% (active) | -18.1% (active) | -32.3% (active)
OC(c1cccc(OCc2ccccc2)c1)c1nnc(-c2ccccc2)o1 (stereo not given) | 100% | 77.3% | 92.8% | 68.1% | 143% | 92.6% | 95.2% | 102% | 75.7% | 105%
COc1cccc(-c2nc3sccn3c2-c2ccnc(NCCNS(=O)(=O)c3c(Cl)cccc3Cl)c2)c1 | 74.6% | 55.6% | 60.5% | 24.1% | 68.5% | 44% | 36.3% | 48.6% | 31.1% | 33.7%
O=C(O)C1C[C@](O)(c2ccc(F)cc2)[C@@H](c2ccc(F)cc2)O1 (stereo not given in full) | 102% | 105% | 116% | 78.5% | 108% | 116% | 40.5% | 156% | 82.4% | 97.2%
CCCCCCNC(=O)c1cc(NCc2cc(O)ccc2O)ccc1O | 95.5% | 66.6% | 56.3% | 34.4% | 68.6% | 57.1% | 56.3% | 99% | 5.38% (active) | 12.5%
CN(C)c1ccc(/C=N/NC(=O)COc2cc(=O)n(C)c3ccccc23)cc1 | 111% | 103% | 99.5% | 71.7% | 119% | 90.6% | 83.7% | 104% | 106% | 104%
c1ccc2[nH]c(SSc3nc4ncncc4[nH]3)nc2c1 | 57.2% | 67.5% | 42.3% | 31.6% | 30% | 32.2% | -46.4% (active) | 61.7% | 24.7% | 26%
Cn1cc(-c2ccc3ncc(-c4ccc(CC(=O)Nc5cc(C(C)(C)C)nn5C)cc4)cc3c2)cn1 | -9.17% [30 µM] (active) | 27.1% [30 µM] | 16.6% [30 µM] | 7.45% [30 µM] (active) | 40.6% [30 µM] | 8.71% [30 µM] (active) | 5.68% [30 µM] (active) | 11.4% [30 µM] | -15.4% [30 µM] (active) | -22.1% [30 µM] (active)
C=C1C(=O)O[C@H]2[C@H]1CC/C(Cn1cc(CNCCc3c[nH]c4ccc(Cl)cc34)nn1)=C\CC[C@@]1(C)O[C@@H]21 | 52.3% | 84.1% | 58.6% | 80.1% | 0.209% (active) | 54% | 48.2% | 90% | -29.6% (active) | 0.755% (active)
COc1cc(-c2ncn(/C=C\c3nnco3)n2)cc(C(F)(F)F)c1 | -6.5% (active) | 61.5% | 33.6% | 18.3% | 34% | 27.7% | 26.1% | -33.9% (active) | 13.6% | 1.86% (active)
C=C(C)C1CCC(=C)C2CCC3(C)OC12/C=C(/COC(C)=O)CCC3O (stereo not given) | 85.4% | 96.1% | 106% | 92.7% | 121% | 98.2% | 6.18% (active) | 104% | 130% | 83.6%
Nc1ccc(S(=O)(=O)Nc2ccsc2-c2nc(-c3ccccc3)no2)cc1 | 32.3% | 73% | 84.8% | 71.3% | 66.1% | 87.8% | 53.8% | 61.2% | 53.2% | 36.5%
O=[N+]([O-])c1ccccc1C(O)Cc1ccc2ccccc2n1 (stereo not given) | 108% | 83.8% | 95.2% | 66.6% | 148% | 85.9% | 88% | 68% | -50.2% (active) | -6.33% (active)
CCCCC1COc2cccc3c(SCC(=O)N(C)c4cccc(Cl)c4)cc[n+]1c23 (stereo not given) | 105% | 113% | 94.4% | 90.7% | 110% | 101% | 102% | 106% | 105% | 109%
NC(N)=N/N=C/c1ccc(Br)cc1 | 77.8% | 62.4% | 62.1% | 47.4% | 13.9% | 44.5% | 27.1% | 44.8% | 32.6% | 38.9%
N#Cc1cccc(-c2nc3ccccn3c2NCCN2CCOCC2)c1 | 100% | 104% | 96% | 73.3% | 101% | 98.3% | 85.1% | 99.1% | 92.5% | 96.5%
CN1CCC(=C2c3ccccc3C=Cc3ccccc32)CC1 | 105% | 91.9% | 79.1% | 67% | 112% | 84.4% | 95.5% | 99.2% | 53.1% | 72.6%
